Reference: PubChem BioAssay (NCI)
This is part of a sample that, as a whole, favours compounds with a hit. Of some 83,000 tested, about 20% had one in any assay.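 In brief: 96-well plates, 48 h treatment, single concentration, percent growth endpoint.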 A number with no mark means an inactive call. The source made the active and inactive calls. The calls were made as follows: active = growth percent below 10; inactive = the rest.

Legend:
Experiment in all cases: NCI-60 one-dose screen, 48 h (100 = growth as untreated, 0 = no growth, -100 = all killed)
Details in all cases: 10 µM
T-47D breast = system: T-47D breast
BT-549 breast = system: BT-549 breast
MDA-MB-435 melanoma = system: MDA-MB-435 melanoma
SW-620 colon = system: SW-620 colon
MCF7 breast = system: MCF7 breast
HCT-116 colon = system: HCT-116 colon
HCC-2998 colon = system: HCC-2998 colon
KM12 colon = system: KM12 colon

SMILES | growth (T-47D breast) | growth (BT-549 breast) | growth (MDA-MB-435 melanoma) | growth (SW-620 colon) | growth (MCF7 breast) | growth (HCT-116 colon) | growth (HCC-2998 colon) | growth (KM12 colon)
COc1ccc(-c2nnc(COc3ccc(NC(=O)Nc4ccccc4)cc3F)o2)cc1 | 62.1% | 79.6% | 92.3% | 102% | 90.3% | 69.8% | 103% | 68.5%
O=C(CCl)N1c2ccccc2Sc2ccc3ccccc3c21 | -68.2% (active) | -40.9% (active) | -34.7% (active) | -65.6% (active) | 10% (active) | -99.6% (active) | -94.4% (active) | -77.5% (active)
FC(F)(F)c1ccc(-c2cnc(Cl)nc2NC2CCCCCC2)cc1 | 12.4% | 52.5% | 11% | 21.5% | 20.7% | 16.5% | 67.9% | 16.5%
COc1ccc(-c2[nH]ncc2-c2cc(OC)c(OC)c(OC)c2)cc1 | 58.1% | -6.65% (active) | -48% (active) | 23.6% | 6.61% (active) | 2.61% (active) | -3.98% (active) | -8.7% (active)
COc1ccc(CSc2nc3cc(OC)c(OC)cc3c(=O)n2-c2ccc(OC)cc2OC)cc1 | 75.6% | 93.9% | 62% | 90.3% | 83.1% | 62.9% | 101% | 78.1%
Nc1cc2c(cc1Cl)-c1ccc(Cl)cc1C2=O | 59.6% | 100% | 103% | 95.8% | 42.1% | 76.4% | 101% | 96.4%
COc1ccc(-c2ccccc2)cc1C(=O)c1ccc(-c2ccccc2)cc1 | 85.7% | 76.8% | -7.15% (active) | 52.3% | 50.6% | 60.8% | 74.6% | 48.5%
O=c1cc(CSc2nnc(-c3ccccc3)n2-c2ccc(F)cc2)c2ccc3ccccc3c2o1 | 76.7% | 102% | 112% | 104% | 99.5% | 86.5% | 86.9% | 95.8%
CCc1nn2c(-c3ccccc3)c(-c3cc(OC)c(OC)c(OC)c3)nc2s1 | 72.5% | 111% | 95.5% | 83.5% | 60.6% | 80.8% | 91.6% | 94.7%
CN1CCN(c2nc(-c3cccnc3)nc3sc4c(c23)CCCCCC4)CC1 | 77.4% | 95.3% | 98.4% | 102% | 88.2% | 85.3% | 56.7% | 100%
COC(=O)c1cnc2c(c1)Oc1ccc(Cl)cc1-c1cc(C)nn1-2 | 59.9% | 83.4% | 91.3% | 66% | 83.4% | 42.6% | 92.1% | 85.8%
COc1ccc(-c2oncc2-c2cc(OC)c3c(c2)OCO3)cc1 | 34.7% | 2.88% (active) | -35.5% (active) | 16.4% | 18% | 14.1% | 56% | 31.3%
COc1cc(-c2nc3ccccc3[nH]2)ccc1OCC(=O)N=Nc1c(O)[nH]c2ccccc12 | 32.6% | 104% | 79.1% | 64.8% | 28% | 31.6% | 96.1% | 27%
COc1ccccc1Cn1cc2c(c1-c1ccccc1)CCc1cnoc1-2 | 29.4% | 46.9% | -21.3% (active) | 16.8% | 19.3% | 20.9% | 81% | 29.5%
CCOc1ccc2c(c1)CC[C@@H]1[C@@H]2CC[C@]2(C)[C@@H](O)[C@@H](O)C[C@@H]12 | 93.8% | 119% | 90.2% | 95.9% | 111% | 104% | 108% | 106%
O=NN(CC(=O)N/N=C/C=C\c1ccccc1)CC(=O)N/N=C/C=C/c1ccccc1 | 89% | 123% | 103% | 104% | 69.6% | 96.2% | 119% | 109%
CCN1CCN(c2nc(NNC(=O)c3cccc(OC)c3)nc(N3CCN(C(c4ccccc4)c4ccccc4)CC3)n2)CC1 | 47.9% | 63.3% | 19.5% | 69.5% | 12.8% | 26.7% | -16.4% (active) | 25.7%
CC(=O)n1nc(C(=O)OC(C)(C)C)c2cc(F)c(F)cc21 | 104% | 119% | 95.9% | 94.1% | 99.2% | 95% | 102% | 90%
O=C(Nc1cccc(F)c1)Nc1cccc(Cl)c1 | 76.5% | 104% | 89.9% | 74% | 87.8% | 92.3% | 89.9% | 47.6%
COc1c(C)c(C)c(OC)c2c1[nH]c(=O)c1c3cccnc3cn21 | 94.9% | 124% | 110% | 99.3% | 88.5% | 104% | 120% | 106%
Cc1cc2cc3c(=O)[nH]c(=O)cc-3n(CC(O)C(O)C(O)CO)c2cc1C (stereo unspecified) | 95.1% | 104% | 104% | 89.8% | 101% | 101% | 109% | 108%
C#CCn1c(-c2cccc(OCCCCl)c2)nc2c1c(=O)n(C)c(=O)n2C | 18% | 13.8% | 78.9% | 95% | 84.7% | 51.9% | 104% | 56.5%
c1ccc(CC(NCCNC(Cc2ccccc2)c2ccccc2)c2ccccc2)cc1 (stereo unspecified) | 13.9% | 56.6% | 38% | 5.83% (active) | -7.95% (active) | -25.3% (active) | 3.25% (active) | 16.3%
Cc1cccc2c1O/C(=C\c1ncc([N+](=O)[O-])n1C)C2=O | 89.7% | -53.7% (active) | -54.1% (active) | -11.6% (active) | 2.72% (active) | -66.6% (active) | -73.1% (active) | -50.6% (active)
COc1cc(-c2cc(-c3ccc(C)cc3)nc3nc(N)[nH]c(=O)c23)ccc1Oc1ccnc2cc(Cl)ccc12 | 69.6% | 112% | 85.3% | 98.2% | 51.2% | 88.8% | 79.5% | 67%
COc1cccc(C(=O)NNc2nc(N3CCN(C4CCCCC4)CC3)nc(N3CCN(C(c4ccccc4)c4ccccc4)CC3)n2)c1 | 29% | 55.5% | 35% | 39% | 11.2% | 19% | 42% | 23.6%
Cc1ccccc1C1=N[C@@H](Cc2ccccc2)C(=O)c2c(nc3ccccn23)N1 | 104% | 96.9% | 98.8% | 103% | 84.9% | 86.9% | 99.9% | 108%
